# According to PubChem BioAssay AID588773 (The Scripps Research Institute Molecular Screening Center, 2011):
# Active and inactive are the calls of the source.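 The calls were made as follows: active = inhibition of plasma PAF acetylhydrolase at a set limit or more at 0.1 µM, with tenfold selectivity over all off-targets; inactive = inhibition below the limit or weaker selectivity.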
# Test: competitive ABPP of pPAFAH versus proteome off-targets – biochemical, gel-based, FP-Rh fluorescence, mouse, HTS hit compounds, selectivity assay for pPAFAH inhibitor project, late-stage follow-up (AID 588773)
# Details: MW 32 kDa protein, at 10 µM
row,Structure (SMILES),outcome
1,CCCCOC(=O)c1ccc(OC(=O)N2CCOCC2)cc1,inactive
2,O=C(CCCSc1ccc(Cl)cc1)Nc1cc(S(=O)(=O)N2CCOCC2)ccc1O,inactive
3,O=C(Oc1ccc(-c2ccccc2)cc1)N1CCOCC1,inactive
4,O=C(/C=C/c1cccs1)c1cc(Br)ccc1OC(=O)N1CCOCC1,inactive
5,O=C(Oc1nsnc1N1CCOCC1)N1CCOCC1,inactive
6,O=C(Oc1ccc(-c2ccccc2)cc1)N1CCCCC1,inactive
7,O=C(Oc1ccc(Oc2ccccc2)cc1)N1CCC(O)CC1,inactive
